Screening results from PubChem BioAssay.
BoNT A protease = blocks Botulinum neurotoxin A light chain protease; inhibition, % at 10 µM; multiplex microsphere protease substrate cleavage, flow cytometry; 360,000 compounds, 0.17% hits
Mtb FBA inh = inhibitors of M. tuberculosis fructose-bisphosphate aldolase | purified M. tuberculosis FBA, fluorescence read-out | P9WQA3 | 360,000 compounds, 2.3% hits | inhibition, % at 1 µM; in the data active = inhibition above about 27%
Autofluor counter = counter-screen for toxin protease inhibitors: compound fluorescence | fluorescence intensity (test concentration not listed) | compound autofluorescence counterscreen, microsphere flow cytometry; hits give high values | 360,000 compounds, 3.1% hits; in the data active = fluorescence intensity above about 16000; inconclusive = no clear call, values can overlap the other calls
Anthrax LF prot = anthrax lethal factor protease inhibition; P15917; multiplex microsphere protease cleavage assay, LF; inhibition, % at 10 µM; 360,000 compounds, 0.12% hits; AID 588501
Target sequence (P15917 whole entry, looked up): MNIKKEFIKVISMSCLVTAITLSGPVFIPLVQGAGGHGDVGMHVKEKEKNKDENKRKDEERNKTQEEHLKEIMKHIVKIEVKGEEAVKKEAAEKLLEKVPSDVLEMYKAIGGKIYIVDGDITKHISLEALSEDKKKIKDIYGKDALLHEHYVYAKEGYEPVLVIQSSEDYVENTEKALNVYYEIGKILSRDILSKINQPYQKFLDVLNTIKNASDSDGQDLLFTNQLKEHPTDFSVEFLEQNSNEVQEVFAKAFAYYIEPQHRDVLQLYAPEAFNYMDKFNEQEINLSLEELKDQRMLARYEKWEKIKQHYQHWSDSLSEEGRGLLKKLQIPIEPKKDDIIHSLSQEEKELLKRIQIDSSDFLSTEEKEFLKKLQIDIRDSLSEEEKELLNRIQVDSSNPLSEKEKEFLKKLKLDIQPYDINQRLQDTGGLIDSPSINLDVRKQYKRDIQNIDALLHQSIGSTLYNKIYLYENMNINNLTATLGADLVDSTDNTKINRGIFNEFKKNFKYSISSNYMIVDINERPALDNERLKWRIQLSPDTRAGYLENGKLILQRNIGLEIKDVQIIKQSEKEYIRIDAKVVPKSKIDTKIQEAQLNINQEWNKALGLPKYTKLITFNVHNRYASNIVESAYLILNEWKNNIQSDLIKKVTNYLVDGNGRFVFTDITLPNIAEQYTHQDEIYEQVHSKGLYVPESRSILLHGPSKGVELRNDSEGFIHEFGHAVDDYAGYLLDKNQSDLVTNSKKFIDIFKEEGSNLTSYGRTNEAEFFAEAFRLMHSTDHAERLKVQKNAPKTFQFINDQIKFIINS
BoNT F protease = BoNT F light chain protease inhibition | 360,000 compounds, 0.22% hits | AID 588497 | inhibition, % at 10 µM | Multiplex microsphere protease cleavage assay, flow cytometry; in the data active = inhibition above about 35%, passing the limit was not always enough; inconclusive = no clear call, values can overlap the other calls
GDH-TPI counter = inhibits GDH-TPI coupling enzymes, artifact for Mtb FBA screen | inhibition, % at 4.8 µM | GDH-TPI coupled enzyme counterscreen, NADH absorbance | 360,000 compounds, 1.2% hits; in the data active = inhibition above about 30%
Large screens that a line does not name were inactive. Shown are actives, neighbours in structure and some others; about 6.7% of the full set was active somewhere. Rule as the data show it, unless noted: active = inhibition above about 30%; inconclusive = no clear call, values can overlap the other calls; inactive = below that.

C=CCc1c(C)nc(SC)nc1Nc1ccc(C(C)=O)cc1	GDH-TPI counter 48
CC1(C)CC2CC(C)(CN2C(=O)COC(=O)c2cc(Cl)cc(Cl)c2N)C1 (stereo not drawn)	none
CN(c1ccccc1)S(=O)(=O)c1ccc(Cl)c(C(=O)NCc2ccco2)c1	none
C/C(Cn1cnc([N+](=O)[O-])n1)=N\NC(=O)c1ccncc1	none
CCOC(=O)C1=C(C)Nc2ccccc2N=C1N	none
Cc1cc(C)n2nc(S(=O)(=O)N(C)Cc3ccccc3)nc2n1	BoNT A protease inconclusive, Autofluor counter 19864
COc1ccc(C(=O)O/N=C(\N)c2cccc(C)c2)cc1OC	none
COc1ccc(OC)c(/C=N/NC(=O)CNC(=O)c2cccc3ccccc23)c1	Mtb FBA inh 145.2
N#CCC1c2ccccc2CCN1C(=O)Nc1cccc(Cl)c1 (stereo not drawn)	Autofluor counter 23621
Cc1nc(C(=O)Nc2ccc(Cl)cc2Cl)nn1-c1cc(OC(C)C)c(Cl)cc1Cl	none
CCOc1ccc(NC(=O)CN2CCN(CC(=O)Nc3cccc(F)c3)CC2)cc1	Mtb FBA inh 153
Cn1c(=O)cc(OCCCC(=O)NCc2ccccn2)c2ccccc21	Autofluor counter inconclusive, Anthrax LF prot inconclusive
Cc1cccc(-c2nc3cc(NC(=O)C4CCCO4)ccc3o2)c1 (stereo not drawn)	Mtb FBA inh 114
CC1CCC(O)(C(C(=O)O)c2ccccc2)CC1 (stereo not drawn)	none
CN(C)/C(CN1CCOCC1)=C1\N=C(c2ccccc2)OC1=O	Autofluor counter 23718
CN1c2ccccc2C(O)=C(C(=S)Nc2ccc(Cl)cc2)S1(=O)=O	GDH-TPI counter 47.7
Cc1ccc2oc(-c3cccc(NC(=O)Cc4cccs4)c3)nc2c1	none
CCCc1cc(C(=O)NNC(=S)NCc2ccccc2)cs1	Autofluor counter 22370
CN(C)S(=O)(=O)Nc1ccc(C(=O)O)cc1	Autofluor counter 21783
COc1ccc(-c2nnn(CC(=O)N(CC(=O)NCCC(C)C)Cc3cccs3)n2)cc1OC	BoNT A protease inconclusive, Autofluor counter 16733
Cc1nc2sc(C(c3cccs3)N3CC(C)CC(C)C3)c(O)n2n1 (stereo not drawn)	none
Cc1ccc(S(=O)(=O)NC(=O)NCc2ccco2)cc1	none
Cc1ccc(S(=O)(=O)CC2CSc3nc(N)cc(=O)n32)cc1 (stereo not drawn)	BoNT A protease inconclusive, Autofluor counter 21227
Cc1ccc2nc(-c3ccc(SCC(=O)O)nc3)[nH]c2c1	Mtb FBA inh active, GDH-TPI counter 53
CC(=O)Nc1ccc(-c2ccccc2)s1	none
COc1cc2nc(C3CC3)n(NC(=O)c3ccc(Cl)cc3)c(=O)c2cc1OC	none
CCOC(=O)c1ccc(CC(=O)c2ccc(O)c(O)c2O)o1	none
CN1C(=O)NC(c2ccc(O)cc2)C(C(=O)c2cccs2)C1(O)C(F)(F)F (stereo not drawn)	GDH-TPI counter 43.4
COc1c(F)c(F)c(C(=O)Nc2ccc(N3CCN(C(C)=O)CC3)c(Cl)c2)c(F)c1F	BoNT A protease inconclusive, Autofluor counter 17323
O=C(Cc1ccc([N+](=O)[O-])cc1)OCc1ccc([N+](=O)[O-])cc1	none
Clc1nc2sccn2c1/C=N/n1cnc2ccccc21	GDH-TPI counter 47
COC(=O)c1cnc(SCc2ccc(C)cc2)n1C	none
O=C(CCCN1C(=O)c2cccnc2C1=O)Nc1ccc(F)cc1Cl	Mtb FBA inh active
CCc1nc2ccccc2c(C(=O)O)c1C	Autofluor counter 22245
COc1ccc(/C=N/n2c(=O)[nH]c3c([nH]c4ccc(F)cc43)c2=O)cc1CN1CCCCC1	Mtb FBA inh 82 (no result: BoNT A protease, Autofluor counter, Anthrax LF prot, BoNT F protease)
CCN(C(C)=O)c1nc(CSc2nnc(NC(C)C)s2)cs1	BoNT A protease inconclusive, Autofluor counter 19610
CCOC(=O)c1c(C)n(C)c2cc(OCCN(CC)CC)ccc12	none
CCCCn1c(-c2ccc(C(C)(C)C)cc2)nc2cc3[nH]c(=O)c(C(C)C)nc3cc21	none
COC(=O)c1ccc(NC(=O)CSCc2ccccc2C)cc1	Autofluor counter 22086
O=C(NCc1cccc(Cl)c1)c1ccc2c(c1)OCO2	BoNT A protease inconclusive, Autofluor counter 21016
CCc1ccc(OCC(=O)N/N=C\c2ccco2)c([N+](=O)[O-])c1	none
O=C(CN1C(=O)C2C3C=CC(C3)C2C1=O)Nc1ccc(F)cc1 (stereo not drawn)	none
Cc1cccc(Nc2nnc(SC(C)C(=O)NC3CC3)s2)c1 (stereo not drawn)	none
CCN1CC2CCCC3(C1)C(=O)NC1(CCCCC1)N=C23 (stereo not drawn)	Autofluor counter 21486
CC(C)c1ccc(-c2nnn(Cc3nc4ccccc4s3)n2)cc1	Autofluor counter 16755
Cc1cc(C(=O)Nc2ccc(S(=O)(=O)Nc3nccs3)cc2)c(C)o1	Autofluor counter 24552
N#Cc1c(N)n(CCCN2CCOCC2)c2nc3ccccc3nc12	Mtb FBA inh 192
CCOc1ccc2nc(N=NC3=C(O)CC(C)(C)CC3=O)sc2c1	none
COc1cc(C2Nc3ccc4ncccc4c3C3=C2C(=O)CC(C)(C)C3)cc(OC)c1O (stereo not drawn)	Autofluor counter 23335
Cc1c(C(=O)OCC(=O)NC2CCCCC2)oc2ccccc12	none
Cc1occc1C(=O)N/N=C/C=C/c1ccc(N(C)C)cc1	none
CCOC(=O)/C(=C\C=C1/Sc2cc(OCC)c(OCC)cc2N1CC)C(C)=O	Autofluor counter 33036, BoNT F protease 49
Cc1ccc2oc(=O)c3cc(C(=O)NCCCN4CCCC(C)C4)sc3c2c1 (stereo not drawn)	none
COc1cc(/C=N/N2C(=O)C3C4C=CC(CC4)C3C2=O)ccc1O (stereo not drawn)	none
N#Cc1c(NC(=S)NC(=O)Cc2cccs2)sc2c1CCCCC2	Autofluor counter 20268
COc1ccc(NC(=O)c2ccc(C(=O)Nc3ccc(OC)cc3OC)cc2)c(OC)c1	none
Cc1ccc(C(=O)Nc2ccc(CC(=O)O)cc2)o1	Autofluor counter 18362
COc1ccc(O)c(/C=N/NC(=O)CCC(=O)Nc2cccc(C)c2)c1	BoNT F protease inconclusive
CCn1c(SC/C=C/c2ccccc2)nnc1-c1cnccn1	Autofluor counter 21032
O=C1c2ccccc2NC(c2cccc([N+](=O)[O-])c2)N1CCc1ccccc1 (stereo not drawn)	none
CCCCn1c(O)c(C(CC)=NCc2cccnc2)c(=O)[nH]c1=O	Autofluor counter 22114
CCOC(=O)C(=Cc1c[nH]c2ccc(S(=O)(=O)N(C)C)cc12)C(=O)OCC	GDH-TPI counter 41
CCN1CCSc2ccc(C(=O)NCc3ccccc3C)cc21	Mtb FBA inh 129
N#Cc1ccc(-n2c(-c3ccccc3)nnc2-c2ccccc2)cc1C#N	none
O=C(/C=C/c1ccccc1Cl)N1CCOCC1	none
NC(=O)C1CCN(C(=O)CN2C(=O)c3ccccc3S2(=O)=O)CC1	none
Cc1nnc2c3ccccc3c(-c3cccc4ccccc34)nn12	BoNT A protease inconclusive, Autofluor counter 19934
CCCNC(=O)C12CCC(C)(c3nc4cc(C)c(C)cc4nc31)C2(C)C (stereo not drawn)	GDH-TPI counter 55
